# Experimental data published in the supplement of paper PMC12669032.
# Several values for one entry are separate records, joined by “and”; a condition that tells them apart may be missing. Equal values may be shown once. Unmarked numbers belong to inactive results.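 How the source made its calls: active = AUC reduced over 20% with Padj below 0.05 in at least 2 of 3 replicates; inactive = otherwise.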
# System: Parabacteroides merdae
# Test: growth AUC relative to DMSO control (median of replicates) (fraction); higher = more growth (less inhibition), active = hit call of the paper
# Conditions: 20 µM; 24 h
# Procedure, shortened: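 Hourly OD600 readings over 24 h tracked anaerobic gut bacterial monocultures grown at 37 °C in mGAM from OD600 0.05 with 20 µM compound (1% DMSO). After the minimum OD was set to 0, area under the growth curve was normalised to the plate median of solvent-only wells, or to row and column medians on the industrial chemical plate. Values are medians of three biological replicates grown on separate days.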
row,SMILES,growth AUC
1,Nc1cc(Cl)cc(C(=O)O)c1Cl,0.977
2,CCOP(=S)(OCC)Oc1cnccn1,1.01
3,O=C(O)C(F)(F)C(F)(F)C(F)(F)C(F)(F)C(F)(F)C(F)(F)C(F)(F)C(F)(F)F,1.01
4,CCOP(=S)(OCC)SCSCC,0.947
5,CCOCn1c(-c2ccc(Cl)cc2)c(C#N)c(Br)c1C(F)(F)F,0.834
6,CCS(=O)(=O)c1cccnc1S(=O)(=O)NC(=O)Nc1nc(OC)cc(OC)n1,0.993
7,CCNc1nc(NC(C)C)nc(SC)n1,1.04
8,CN1COCN(Cc2cnc(Cl)s2)/C1=N/[N+](=O)[O-],0.994
9,COP(=S)(NC(C)C)Oc1ccccc1C(=O)OC(C)C (centres undefined),0.931
10,COC(=O)C(C)(Cl)Cl,1.04
11,CCCCOCN(C(=O)CCl)c1c(CC)cccc1CC,0.976
12,CC1(C)C(C=C(Cl)Cl)C1C(=O)OC(C#N)c1ccc(F)c(Oc2ccccc2)c1 (mixture of isomers),0.937
13,CCOC(=O)CC(SP(=O)(OC)OC)C(=O)OCC (centres undefined),0.975
14,CCNc1nc(Cl)nc(NC(C)C)n1,0.999
15,Cc1cccc(C)c1N,0.999
16,CN(C)C(=O)Nc1ccc(Cl)cc1,1
17,CCCCNC(=O)n1c(NC(=O)OC)nc2ccccc21,0.965
18,N#Cc1cc(I)c(O)c(I)c1,0.802
19,CCOP(=S)(OCC)Oc1cc(Cl)c(Br)cc1Cl,0.962
20,Cc1cnc(C2=NC(C)(C(C)C)C(=O)N2)c(C(=O)O)c1 (centres undefined),1.02

row,SMILES,growth AUC
1,CC1(C)CCC(Cc2ccc(Cl)cc2)C1(O)Cn1cncn1 (centres undefined),0.918
2,CCCN(CCC)c1c([N+](=O)[O-])cc(S(C)(=O)=O)cc1[N+](=O)[O-],0.936
3,Cc1occc1C(=O)Nc1ccccc1,0.998
4,CCCOCC(=Nc1ccc(Cl)cc1C(F)(F)F)n1ccnc1,0.894
5,Nc1cc(Cl)cc(Cl)c1,1.04
6,O=C(O)COc1cc(Cl)c(Cl)cc1Cl,0.98
7,Cc1cc(Cl)ccc1N=CN(C)C,0.988
8,CNC(=O)Oc1cc(C)cc(C(C)C)c1,0.992
9,CCOc1cc(Oc2ccc(C(F)(F)F)cc2Cl)ccc1[N+](=O)[O-],0.954
10,O=[N+]([O-])c1c(Cl)c(Cl)c(Cl)c(Cl)c1Cl,0.942
11,CC(Cc1ccc(C(C)(C)C)cc1)CN1CCCCC1 (centres undefined),0.997
12,CNC(=O)c1cc(C#N)cc(C)c1NC(=O)c1cc(Br)nn1-c1ncccc1Cl,0.983
13,O=P(Oc1ccccc1)(Oc1ccccc1)Oc1ccccc1,0.842
14,CC(=NC#N)N(C)Cc1ccc(Cl)nc1,1.04 and 0.98
15,CO/N=C(/C1=NOCCO1)c1ccccc1Oc1ncnc(Oc2ccccc2Cl)c1F,0.892
16,Cc1ccn2nc(S(=O)(=O)Nc3c(F)cccc3F)nc2n1,1
17,N#Cc1c(Cl)c(Cl)c(Cl)c(C#N)c1Cl,0.823
18,C=CCC1=C(C)C(OC(=O)[C@@H]2[C@@H](C=C(C)C)C2(C)C)CC1=O (some centres undefined),0.999
19,O=C(O)CNCP(=O)(O)O,1.04
